# Screens deposited in PubChem by National Center for Advancing Translational Sciences (NCATS).
# Only some compounds are listed: those with a hit (about 6.9% of all), similar ones and a draw of the others.
# HP1b binding inh: blocks HP1-beta chromodomain binding to methylated histone tails; P83916; AlphaScreen HP1-beta / biotin-H3K9me3 peptide binding; Potency, µM (top dose mostly 114 µM), actives largely listed as inhibitors; 390,000 compounds, 0.56% hits; AID 540317; further: nearly all actives have a fitted effect of over 70% in size
#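 AlphaScreen: HP1-beta (50 nM) preformed 30 min with biotin-H3(1-18)K9me3 peptide (50 nM) in PBS pH 7.4, 0.01% Tween-20. Compound added for 30 min at RT, then streptavidin donor/nickel chelate acceptor beads (10 ug/mL) for 30 min.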
# JMJD2A Tudor: inhibitors of human JMJD2A Tudor domain; O75164; AlphaScreen JMJD2A-Tudor / H3K4me3 peptide binding; Potency, µM (series often up to 114 µM), usual class: inhibitors; 390,000 compounds, 4.4% hits; AID 504339; further: nearly all actives have a fitted effect of over 50% in size
# L3MBTL1 inh: inhibitors of human L3MBTL1 | Q9Y468 | 230,000 compounds, 0.66% hits | AlphaScreen L3MBTL1–H3K9me1 peptide binding | Potency, µM (series often up to 57.1 µM), usual class: inhibitors; further: nearly all actives have a fitted effect of over 60% in size
#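 AlphaScreen assay: L3MBTL1 (50 nM final) was preincubated 30 min at room temperature with biotinylated H3(1-15)K9me1 peptide (75 nM final), then 30 min with library compounds; streptavidin donor and nickel chelate acceptor beads (10 ug/mL final) added, 30 min dark.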
# BAZ2B block: BAZ2B (human) inhibition; 360,000 compounds, 4.4% hits; Q9UIF8; Potency, µM (doses to about 114 µM), usual class: inhibitors; AlphaScreen BAZ2B-H3K14Ac peptide displacement; further: nearly all actives have a fitted effect of over 60% in size
#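 Inhibition is scored as reduced AlphaScreen emission. The BAZ2B/b-H3(5-23)K14Ac complex (50 nM each) in PBS pH 7.4, 0.01% Tween-20 meets compound (up to 110 uM) for 30 min at RT before bead addition.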
# VDR inh: inhibitors of human vitamin D receptor; P11473; VDR-SRC2-3 peptide fluorescence polarization, 2 h; Potency, µM, actives largely listed as inhibitors; 400,000 compounds, 0.93% hits; AID 504847
#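 Reagent solutions, kept cold and dark, are dispensed first; compounds are then pinned in at 23 nl, plates briefly spun, and incubated 2 h at ambient temperature. Inhibition of VDR–SRC2-3 peptide binding is read by fluorescence polarization.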
# PLK1 PBD block: inhibitors of human PLK1 polo-box domain binding. AID 720504. Potency, µM, actives largely listed as inhibitors. 360,000 compounds, 2.8% hits. Plk1 PBD binding of FITC phosphopeptide, fluorescence polarization; further: series mostly up to about 57 µM; nearly all actives have a fitted effect of over 65% in size
# Target sequence (P53350 whole entry, looked up, the tested form may be a part): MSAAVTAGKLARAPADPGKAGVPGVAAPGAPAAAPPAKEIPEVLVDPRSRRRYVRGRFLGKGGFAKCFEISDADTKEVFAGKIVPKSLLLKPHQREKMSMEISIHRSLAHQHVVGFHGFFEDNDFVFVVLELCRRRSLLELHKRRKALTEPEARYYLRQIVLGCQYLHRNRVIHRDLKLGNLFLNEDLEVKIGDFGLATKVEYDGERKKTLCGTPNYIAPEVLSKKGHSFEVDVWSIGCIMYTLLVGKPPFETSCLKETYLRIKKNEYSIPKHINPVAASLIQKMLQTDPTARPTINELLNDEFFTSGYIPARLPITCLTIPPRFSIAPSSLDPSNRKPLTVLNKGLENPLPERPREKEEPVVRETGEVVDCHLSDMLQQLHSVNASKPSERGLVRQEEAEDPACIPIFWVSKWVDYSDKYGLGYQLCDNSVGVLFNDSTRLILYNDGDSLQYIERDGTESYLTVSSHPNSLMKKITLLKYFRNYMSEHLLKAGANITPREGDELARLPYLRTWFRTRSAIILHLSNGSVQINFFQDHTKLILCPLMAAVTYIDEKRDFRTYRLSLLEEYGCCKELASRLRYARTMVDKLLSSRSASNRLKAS
# A number is an active result; - = inactive; ? = inconclusive; . = not tested or not shown; ! = repeats disagree; [ ] = remark or other dose. The call rests on the fitted dose curve; in most records, active means well fitted curve in the direction sought with a large enough effect; inconclusive means small, poorly fitted or top-dose-only effect, or another doubt; inactive means no such curve, though single readings can be large; an effect the other way counts as inactive or inconclusive.
SMILES,HP1b binding inh,JMJD2A Tudor,L3MBTL1 inh,BAZ2B block,VDR inh,PLK1 PBD block
Cc1noc(-c2ccc(NCc3ccccc3)c([N+](=O)[O-])c2)n1,-,-,.,-,-,.
O=S(=O)(NCc1ccccn1)C(F)(F)F,-,5.01µM,-,50.1µM,-,-
CC(=O)Nc1ccc(-c2nnc(SCC(=O)c3ccc4c(c3)Cc3ccccc3-4)n2C)cc1,-,35µM,-,-,50µM,-
CCCCCc1cc(=O)oc2c(C(CCN(CC)CC)c3ccc(N(C)C)cc3)c(OC)cc(OC)c12 (stereo not drawn),?,28µM,.,14µM,-,-
Cc1ccc(C)c(OCC(=O)N2CCc3ccccc3C2)c1,-,-,.,-,-,-
CNC(=O)COc1ccc(S(=O)(=O)N2CCCC2)cc1,-,11µM,-,-,50µM,5.3µM
O=C1/C(=C/c2cccc(O)c2)SC(=S)N1CC1CCCO1 (stereo not drawn),-,-,-,-,-,?
Cn1c(=O)c2cc3c(nc2n(C)c1=O)CC(c1ccccc1)CC3=O (stereo not drawn),-,56µM,-,-,-,-
CC(=O)Nc1cc(-c2ccccc2CN(C)C)cn2c(-c3ccc(F)c(Cl)c3)cnc12,.,.,.,.,.,-
O=C(Nc1cc(-c2ccccc2)sc1C(=O)O)c1cccc(F)c1,-,-,.,-,-,29.9µM
COc1ccc2c3c(cccc13)N(C)N=C2C,-,-[11.4 µM],-,-,-,21µM
COc1ccc(N2CCN(S(=O)(=O)c3ccc(OC)cc3)CC2)cc1,?,?,-,?,-,?
COc1ccc(S(=O)(=O)Nc2ccc(-c3ccc4nncn4n3)cc2)c(OC)c1,?,-,-,-,?,19µM
CCc1ccc(NC(=O)Cn2c(C(=O)OC)cc3oc(C)cc32)cc1,-,-,.,-,-,.
CCOc1ccc(Nc2n[nH]c(=S)s2)cc1,-,?,-,-,-,?
C#C[C@]1(O)CC[C@H]2[C@@H]3CCC4=Cc5oncc5CC4(C)[C@H]3CCC21C (stereo partly drawn),.,.,.,.,-,.
Cn1cccc1C(=O)N1CCC2(CCCN(C(c3ccccc3)c3ccccc3)C2)CC1,.,.,.,.,-,.
COc1cccc(CN2C(=O)c3ccccc3Sc3ccc(C(=O)OCc4ccco4)cc32)c1,-,-,.,-,-,.
Nc1sc(Cc2ccccc2)cc1C(=O)c1c(-c2ccccc2)[nH]c2ccccc12,.,.,.,.,.,18.9µM
Cn1nnnc1Sc1ncnc2scc(-c3ccc(Cl)cc3)c12,-,-,-,-,?,.
CCN(CC(=O)Nc1c(F)cccc1F)C(=O)CCc1nc2sc3c(c2c(=O)[nH]1)CCCC3,-,?,?,50.1µM,-,-
Cc1nc(SCc2nc3c(O)cccc3[nH]2)c2oc3ccccc3c2n1,-,28µM,-,.,-,.
COc1ccc(N2CC(NC(=O)c3ccc(S(=O)(=O)N4CCCCC4)cc3)CC2=O)cc1 (stereo not drawn),-,-,.,-,-,.
Cc1nnc(NC(=O)c2cc(-c3ccco3)nc3ccccc23)s1,.,.,6.31µM,39.8µM,.,.
Brc1ccc(CN2CCN(c3ccccn3)CC2)s1,?,7.9µM,.,45µM,-,-
SMILES,HP1b binding inh,JMJD2A Tudor,L3MBTL1 inh,BAZ2B block,VDR inh,PLK1 PBD block
Cc1ccc(Cn2c(CCNc3nc(-c4ccc(Cl)c([N+](=O)[O-])c4)cs3)nc3cc(C(=O)NCCCO)ccc32)cc1,-,35.5µM,.,.,-,-
COC(=O)c1sc(-c2ccc(C(C)(C)C)cc2)cc1NC(=O)c1ccccc1C(=O)O,-,-,.,79.4µM,?,21.2µM
Nc1nc(SCC(=O)O)c2[nH]cnc2n1,-,-,.,.,-,.
O=C1/C(=C/c2cccc(Cl)c2)CSc2sccc21,-,-,-,-,-,-
CCC(C(=O)c1ccccc1)P(=O)(NN)c1ccccc1 (stereo not drawn),-,-,-,-,-,-
Cc1ccc(/C=N/N2CCN(c3ccccc3)CC2)cc1,-,-,-,-,-,-
CC(C(=O)Nc1ccc2[nH]c(=O)[nH]c2c1)N1CCN(Cc2ccc3c(c2)OCO3)CC1 (stereo not drawn),-,-,-,-,-,-
COc1cccc(/C=N/NC(=O)C(=O)N/N=C/c2cccc(OC)c2O)c1O,-,100µM,?,50µM,-,-
COc1ccccc1CNC(=O)CCCn1c(=O)c2ccccc2n(Cc2ccccc2F)c1=O,-,-,.,-,-,.
Cc1cc(OCC(=O)N(Cc2sccc2C)C2CCS(=O)(=O)C2)ccc1Cl (stereo not drawn),-,-,.,-,-,.
CC(C)c1nnc(SCC(=O)NCCC2=CCCCC2)n1N,?,-,.,-,89.1µM,10.6µM
Cc1sc2nc(COC(=O)CNC(=O)c3ccc(C(C)(C)C)cc3)[nH]c(=O)c2c1C,-,-,-,-,-,-
CC(/C=C1\SC(=S)N(CCC(=O)Nc2ccc(O)cc2)C1=O)=C\c1ccccc1,-,?,.,-,-,-
COc1cc(/C=C2\SC(=S)N(NC(=O)c3ccncc3)C2=O)ccc1O,-,-,-,?,-,-
CN=C1N[C@H](c2ccccc2)N(c2ccccc2)S1,?,25µM,.,.,25µM,.
O=C1CSC(c2ccccn2)N1c1ccc(C(F)(F)F)cc1 (stereo not drawn),-,-,.,-,-,-
CC1CC(C)CN(c2nc(N(C)c3ccccc3)nc(N)c2[N+](=O)[O-])C1 (stereo not drawn),-,40µM,-,?,-,-
O=C(COC(=O)c1ccccc1SCC(=O)NC1CCS(=O)(=O)C1)NC1CCS(=O)(=O)C1 (stereo not drawn),-,-,-,-,-,-
Cc1ccc(C)c(Nc2nc3c(S(=O)(=O)c4ccc(C(C)C)cc4)nnn3c3ccsc23)c1,-,-,.,79µM,-,.
O=C(Nc1ccccc1F)c1oc2ccccc2c1NC(=O)c1c(F)cccc1F,-,-,.,-,-,.
Cc1ccc(/C=C2\SC(=S)N(Cc3ccccc3)C2=O)o1,-,14µM,-,?,-,-
Cc1sc2nc(C3CC3)nc(N3CCN(C(=O)c4ccc(F)cc4)CC3)c2c1C,-,-,.,?,-,-
C=C[C@H](C)[C@](C)(O)c1ccccc1,.,.,.,.,-,.
O=C1/C(=C\c2cccc(O)c2O)SC(=S)N1Cc1ccccc1,?,13µM,-,20µM,-,3µM
Cc1cc(N2C(=O)c3ccc(C(=O)Nc4ccc(O)cc4C(=O)O)cc3C2=O)no1,-,-,.,79µM,-,-
O=C(N/N=C/c1ccc(-c2cccc(C(F)(F)F)c2)o1)c1cccc(F)c1,-,-,?,-,-,-
c1ccc(-c2ccccc2OCCCN2CCOCC2)cc1,?,7.9µM,-,18µM,-,-
CC(=O)Nc1nc(N2C(=O)c3ccccc3C2=O)n(-c2ccccc2)n1,-,79µM,-[11.4 µM],?,-,-
Cn1cccc1C(=O)Nc1nc(-c2ccccn2)cs1,?,56.2µM,31.6µM,17.8µM,-,?
COc1cc(C(CCN2CCCCC2)c2c(OC)cc(OC)c3c2OC(=O)CC3c2ccc(N(C)C)cc2)cc(OC)c1OC (stereo not drawn),?,39.8µM,.,.,-,.
